Results: PubChem BioAssay (NCI)
This is part of a sample that, as a whole, favours compounds with a hit. Of some 83,000 tested, about 20% had one in any assay.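 Assay: single dose, 48 h. Readout: percent growth (0 = no net growth; negative = cell death). Active: <10.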 Values without a mark were called inactive. Active and inactive are the calls of the source.

Experiments:
Assay in all cases: NCI-60 one-dose screen, 48 h (100 = growth as untreated, 0 = no growth, -100 = all killed)
Details in all cases: 10 µM
RPMI-8226 leukemia = test system: RPMI-8226 leukemia
OVCAR-8 ovarian = test system: OVCAR-8 ovarian
OVCAR-5 ovarian = test system: OVCAR-5 ovarian
OVCAR-4 ovarian = test system: OVCAR-4 ovarian
SK-OV-3 ovarian = test system: SK-OV-3 ovarian
OVCAR-3 ovarian = test system: OVCAR-3 ovarian
HS 578T breast = test system: HS 578T breast
NCI/ADR-RES ovarian = test system: NCI/ADR-RES ovarian
T-47D breast = test system: T-47D breast
MDA-MB-435 melanoma = test system: MDA-MB-435 melanoma
SW-620 colon = test system: SW-620 colon
MCF7 breast = test system: MCF7 breast
HCT-116 colon = test system: HCT-116 colon
HCC-2998 colon = test system: HCC-2998 colon
KM12 colon = test system: KM12 colon
BT-549 breast = test system: BT-549 breast
SR leukemia = test system: SR leukemia
IGROV1 ovarian = test system: IGROV1 ovarian

| SMILES | growth (RPMI-8226 leukemia) | growth (OVCAR-8 ovarian) | growth (OVCAR-5 ovarian) | growth (OVCAR-4 ovarian) | growth (SK-OV-3 ovarian) | growth (OVCAR-3 ovarian) | growth (HS 578T breast) | growth (NCI/ADR-RES ovarian) | growth (T-47D breast) | growth (MDA-MB-435 melanoma) | growth (SW-620 colon) | growth (MCF7 breast) | growth (HCT-116 colon) | growth (HCC-2998 colon) | growth (KM12 colon) | growth (BT-549 breast) | growth (SR leukemia) | growth (IGROV1 ovarian) |
| --- | --- | --- | --- | --- | --- | --- | --- | --- | --- | --- | --- | --- | --- | --- | --- | --- | --- | --- |
| COc1ccccc1N1CCCSC1=Nc1ccccc1 | 43.6% | 104% | 93.9% | 151% | 113% | 94.1% | 117% | 103% | 107% | 103% | 103% | 98.6% | 79.2% | 108% | 91.7% |  |  |  |
| CCCCN1C(=O)CC(SC2CC(=O)N(CCCC)C2=O)C1=O (configuration not stated) | 100% | 108% | 108% | 109% | 111% | 106% | 103% | 111% | 106% | 108% | 110% | 102% | 105% |  | 107% | 104% |  |  |
| Cc1c(C(N)=O)sc2c1c(=O)n(Cc1ccccc1)c1nnc(-c3ccc(Br)cc3)n21 | 12.1% | 0.274% (active) | 48.6% | 40.2% | 33.2% | 49.5% | 73.6% | 6.12% (active) | 20.9% | 39% | 33.1% | 21.5% | 12.4% | 25% | 25.6% | 22.6% |  |  |
| CCOc1ccccc1/C=N\N=C(\N)N/N=C/c1ccccc1OCC | 27.1% | 39.1% | 93.4% | 71.8% | 10.3% | 7.41% (active) |  | 3.57% (active) | 14.8% | -3.3% (active) |  | 8.26% (active) | 24.9% |  |  | 36% |  |  |
| COc1ccc(-c2nn(-c3cccc(Cl)c3)cc2-c2c(C#N)c(N)n(N)c(=O)c2C#N)cc1 |  | 73.3% | 84.4% | 89.3% | 95% | 72.4% | 58.2% | 90.4% | 48.7% |  | 83% | 47.5% | 45.7% | 93.4% | 62.3% | 58% |  |  |
| COc1ccc2c(c1)C(CC(=O)NN)CCC2 (configuration not stated) | 113% | 99.1% | 100% | 110% | 115% | 112% | 102% | 108% | 105% | 103% | 106% | 95.6% | 104% |  | 105% | 103% |  |  |
| COc1ccc(-c2cc(-c3cc(OC)ccc3OC)nc(N)c2C#N)cc1 |  | 39.5% |  | 48.4% | 62.9% | 53.7% | 53.7% | 52.4% | 54.4% | 46.8% | 65.5% | 38.9% | 35.1% | 76.6% | 71.7% | 24.7% | 43.9% | 58.7% |
| Cc1cn(-c2cc(F)cc(NC(=O)c3ccc(C)c(Nc4nccc(-c5cccnc5)n4)c3)c2)cn1 |  | 31.6% | 45.2% | -41.7% (active) |  | -30.9% (active) | 38.5% | 59.9% | 3.22% (active) |  | 40.5% | 16.8% | 6.97% (active) | 101% | 15.6% | -27.3% (active) |  |  |
| O=C1/C(=C/c2cccc(F)c2)Cc2ccccc21 | 93.3% | 97.4% | 120% | 97.5% |  | 113% | 181% | 102% | 103% | 97.9% | 102% | 25.1% |  | 97.1% | 98.7% | 106% |  | 99.6% |
| CCN1C(=O)CC(SC2CC(=O)N(CC)C2=O)C1=O (configuration not stated) |  | 109% | 106% | 102% | 103% | 107% | 101% | 98.7% | 102% | 104% | 108% | 103% | 104% | 97.6% | 104% | 101% |  | 107% |
